Screening results: PubChem BioAssay, National Center for Advancing Translational Sciences (NCATS)
KDM5B inh: inhibitors of human KDM5B histone demethylase; actives 2.6% (n = 220,000); KDM5B demethylase, FDH-coupled NADH fluorescence (FDH is formaldehyde dehydrogenase); Potency, µM (highest dose often 57.7 µM), actives largely listed as inhibitors; AID 1347165; Q9UGL1; active means well fitted inhibition curve with a large enough effect; further: nearly all actives have a fitted effect of over 70% in size
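Inhibition is measured as reduced NADH fluorescence generation from FDH coupling to formaldehyde release. Truncated KDM5BΔAP at 200 nM final acts on H3K4me3 peptide (12.5 µM in substrate mix) in pH 7.5 HEPES buffer with Tween-20, 30 min, room temperature.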
Hits are given with their value; i = inactive. The full list was thinned out, with hits kept by preference.

SMILES	KDM5B inh
CCC(CC)CN1CC2(CCN(C(=O)CCc3cc(=O)[nH]o3)CC2)OC1=O	i
CN(Cc1cccnc1)C(=O)c1c(OCC2CC2)cc(=O)n2c1CCCCC2	i
Cc1ccc(C2Cn3nnc(C(=O)N4CCN(C(=O)c5ccccn5)CC4)c3CO2)cc1 (centres undefined)	i
CCc1ccc(N2CC(c3noc(-c4nccc5ccccc45)n3)CC2=O)cc1 (centres undefined)	32µM
COc1ccc2cc(C(=O)N3CCc4nn(C)c(=O)n4CC3)[nH]c2c1	25µM
Cc1cc(C(=O)C(C)Sc2nnnn2C2CCCC2)c(C)n1Cc1ccco1 (centres undefined)	i
Cc1cccnc1C(=O)N[C@@H]1CN(Cc2ccccc2)C[C@H]1CO	i
CC(C)c1noc([C@@H]2Cc3nc[nH]c3CN2Cc2ccc(F)cc2)n1	28.2µM
CC(CNC(=O)c1cc(C2CC2)nc2ccccc12)c1ccccc1 (centres undefined)	i
O=C(CCn1cccn1)NCc1ccc(Cl)cc1	i
COc1ccc(-n2c(=O)c3c(n2Cc2ccccc2)CN(CCCc2ccccc2)CC3)cc1	i
COc1ccccc1-c1cc2c(ccn2C)c(C(=O)NCCN2CCNC2=O)n1	i
Cn1cc([C@@H](NC(=O)c2n[nH]c3c2CCC3)C2CC(O)C2)cn1 (some centres undefined)	i
O=C(O)c1cccc(-c2cncc(C(=O)O)c2)c1	i
COCCn1nnnc1C1CC2(CCOCC2)C(=O)N1Cc1cccnc1 (centres undefined)	i
CN(C)S(=O)(=O)N1CCC(Oc2ccc(C(=O)N3C[C@H]4CC[C@H]3C4)cc2)CC1	i
CC(C)c1ccc(C(=O)N2CCCC[C@H](N(C)C)C2)c(=O)n1C	i
COCCn1c(-n2nc(C)cc2C)nc2c1c(=O)n(Cc1ccc(OC)cc1)c(=O)n2C	i
CN(C)c1ccc(-c2nc(C3CC(=O)N(c4ccc(F)cc4)C3)no2)cc1 (centres undefined)	32µM
Cc1ccc(C)c(OCC(O)Cn2cnc3sccc3c2=O)c1C (centres undefined)	i
CC(C)Cc1nc2nccc(-c3cccs3)n2n1	25.1µM
OCC1CN(c2ncccn2)CC12CCN(Cc1ccsc1)CC2 (centres undefined)	32µM
N#Cc1cccc(-c2ccnc(N[C@H]3CO[C@H]4[C@@H]3OC[C@H]4OC(=O)Nc3ccccc3)n2)c1	i
CCC(C(=O)Nc1ccccc1OCc1cc(=O)n2cccc(C)c2n1)c1ccccc1 (centres undefined)	i
CCOC(=O)c1nn(Cc2ccc(OC)cc2)c2c1CN(C(=O)c1ccc3nc[nH]c3c1)CC2	31.6µM
SMILES	KDM5B inh
CCOC(=O)N1CCC(NC(=O)c2cc3ccc(OC)cc3[nH]2)CC1	i
COc1ccc(C(=O)COC(=O)c2cc(C)nc3c(C)cccc23)cc1	i
COCCn1c(=O)c2c(n1Cc1ccccc1)CN(C(=O)Cc1cccc(F)c1)CC2	i
c1ccc(CN2CCNc3cc(-c4ccncc4)ncc3C2)cc1	i
CCOCCCNCc1cc(=O)oc2ccc3ccccc3c12	i
CC(=O)c1ccc(NC(=O)c2ccc(C)cc2Cl)cc1	i
COCCN1C(=O)c2cccn2CC1CNC(=O)c1n[nH]c2ccccc12 (centres undefined)	i
CNc1ncc(C(=O)N2CCCC(CCc3ccc(F)cc3)C2)cn1 (centres undefined)	20µM
O=C(Nc1nccs1)[C@@H]1C[C@@H](c2ccc(F)cc2)N(Cc2ccccc2)C1	i
N[C@@H](Cc1ccc(O)cc1)C(=O)N1CCc2c(nc(-c3cccnc3)[nH]c2=O)C1	i
Cc1[nH]cnc1CN1CCNc2cc(Nc3ccccc3)ncc2C1	i
CC(=O)N(C1CC1)C1CCOC2(CCN(C(=O)c3ccc4nc[nH]c4c3)CC2)C1 (centres undefined)	i
Cc1ccc(NC(=S)NCCc2ccccc2)cc1	i
COc1ncccc1-c1cnc2[nH]cc(CC(=O)NC(C)C)c2c1	31.6µM
Cc1noc(-c2ccc(OC3CN(C(=O)c4sccc4C)C3)cc2)n1	i
CN1[C@@H](CCC(=O)NCc2cccs2)CNC(=O)[C@@H]2[C@H]1CCN2Cc1ccc(C(F)(F)F)cc1	i
COc1ccc(-c2cc(C(=O)O)c3cc(C)cc(C)c3n2)cc1	i
O=C(Cn1cnc2sc3c(c2c1=O)CCCC3)NCCC(=O)N1CCC(Cc2ccccc2)CC1	i
COc1ccc(-c2cnc3[nH]cc(CC(=O)N4CCNC(=O)C4)c3c2)cc1	35.5µM
O=C(Nc1ccccc1)N1Cc2[nH]cnc2C[C@H]1c1nc(-c2ccc3ccccc3c2)no1	i
O=C(O)[C@H]1C[C@@H](C(=O)NCc2ccccn2)CN(CC2CC2)C1	i
COc1cccc(CNC(=O)[C@@H]2C[C@@H](O)CN2C2CCN(C(=O)c3nccc4ccccc34)CC2)c1	i
COc1ccc(-c2nnc3ccc(NC4CCCCC4)nn23)nc1	32µM
Cn1c(C(=O)Nc2ccccc2)c(Cl)c2ccccc21	i
CCN1CCN(c2ccc(NC(=O)c3ccc(S(=O)(=O)NCc4ccco4)cc3)cc2)CC1	i
CCn1nccc1C(=O)N1CCC2(CC1)N(Cc1cccc(F)c1)C(=O)CS2=O (centres undefined)	i
Cc1ccc(NC(=O)CSc2cnc3cc(S(=O)(=O)N4CCCCC4)ccc3n2)cc1	i
Cc1cc(-c2nccc3c(=O)cc(N(C)C)oc23)ccn1	31.6µM
CC(=O)NCc1ccc(C(=O)CSc2nnc(C3CC3)n2Cc2ccccc2)cc1	i
